Assay [1] is described as follows: qHTS assay to identify small molecule antagonists of the thyroid receptor (TR) signaling pathway (AID 743065). Note: nearly all actives have a fitted effect of over 55% in size. Note: potency is the fitted concentration of half-maximal effect. The method in brief: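 Antagonism measured as loss of luciferase signal in GH3 cells stably carrying a TRE-luciferase reporter, co-treated with compound and T3 (1 nM final) for 23.5 h at 37 C. Viability was read in the same well by CellTiter-Fluor.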
For assay [2], the system named is thyroid hormone receptor (rat, GH3 cells). Nature of the assay: qHTS assay to identify small molecule agonists of the thyroid receptor (TR) signaling pathway (AID 743066; calls by dose curve).
The target of assay [3] is Estrogen receptor (Homo sapiens) (UniProt P03372). Nature of the assay: qHTS assay to identify small molecule antagonists of the estrogen receptor alpha (ER-alpha) signaling pathway (AID 743069; active = well fitted curve in the direction sought with a large enough effect in the signal ratio in the repeat runs, not every such curve was filed as active; the % refers to the signal ratio; note: potency is the fitted concentration of half-maximal effect). The method in brief:
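ER-alpha-UAS-bla GripTite HEK293 line; 2% charcoal-stripped FBS overnight; plated, 4 hr 37C/5% CO2; cpd in DMSO + 17beta-estradiol, 18 hr 37C; LiveBLAzer B/G FRET substrate 2 hr RT; fluorescence intensity.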

The nature of assay [4]: qHTS assay to identify small molecule antagonists of the estrogen receptor alpha (ER-alpha) signaling pathway - cell viability counter screen (AID 743074; calls by dose curve;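 note: HEK293 cells carrying ER-alpha-UAS-bla reporter stimulated with 17beta-estradiol; nearly all actives have a fitted effect of over 45% in size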).
In assay [5] the target is Estrogen receptor (Homo sapiens) (UniProt P03372). Nature of the assay: qHTS assay to identify small molecule agonists of the estrogen receptor alpha (ER-alpha) signaling pathway (AID 743075; calls by dose curve;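 note: HEK293 GripTite cells with ER-alpha and UAS-driven beta-lactamase reporter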).
Assay [6] shares this target. As to the kind of experiment: qHTS assay to identify small molecule agonists of the estrogen receptor alpha (ER-alpha) signaling pathway using the BG1 cell line (AID 743079). Note: nearly all actives have a fitted effect of over 20% in size.
The nature of assay [7]: qHTS assay to identify small molecule antagonists of the estrogen receptor alpha (ER-alpha) signaling pathway using the BG1 cell line (AID 743080; calls by dose curve;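 note: BG1 cells stimulated with 17beta-estradiol alongside compound; nearly all actives have a fitted effect of over 25% in size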; note: potency is the fitted concentration of half-maximal effect). The method in brief:
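BG1-Luc-4E2 cells (endogenous full-length ER-alpha, 4xERE luciferase) hormone-starved 5 days in charcoal-stripped FBS, plated 4,000/well for 24 h, then compound plus 17beta-estradiol for 21.5 h at 37 C; ONE-Glo luminescence read.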

The nature of assay [8]: qHTS assay to identify small molecule antagonists of the estrogen receptor alpha (ER-alpha) signaling pathway using the BG1 cell line - cell viability counter screen (AID 743081).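 Note: compound given together with 17beta-estradiol as the ER stimulus; series mostly up to about 70 µM; nearly all actives have a fitted effect of over 45% in size.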
Assay [9] deals with Aromatase (Homo sapiens) (UniProt P11511). As to the kind of experiment: qHTS assay to identify aromatase inhibitors (AID 743083). Note: nearly all actives have a fitted effect of over 55% in size. Note: potency is the fitted concentration of half-maximal effect.
Assay [10] in a line: qHTS assay to identify aromatase inhibitors - cell viability counter screen (AID 743084).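 Note: cells stimulated with testosterone during compound exposure; nearly all actives have a fitted effect of over 55% in size.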
Assay [11] concerns the target Aryl hydrocarbon receptor (Homo sapiens) (UniProt P35869). Nature of the assay: qHTS assay to identify small molecule that activate the aryl hydrocarbon receptor (AhR) signaling pathway (AID 743085).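 Note: HG2L7.5c1 human HepG2 liver cells with stably integrated DRE-driven firefly reporter; series mostly up to about 70 µM; nearly all actives have a fitted effect of over 15% in size.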 The method in brief: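 Luminescence read-out: ONE-Glo reagent, 30 min at room temperature, in HG2L7.5c1 HepG2 reporter cells treated 24 h at 37C. Viability was measured beforehand by CellTiter-Fluor fluorescence after 30 min at 37C.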

A short description of assay [12]: qHTS assay to identify small molecule that activate the aryl hydrocarbon receptor (AhR) signaling pathway - cell viability counter screen (AID 743086). Note: series mostly up to about 70 µM; nearly all actives have a fitted effect of over 45% in size. The method in brief: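 Cytotoxicity counter screen: CellTiter-Fluor signal (30 min, 37 C) in 4000 HepG2 cells/well carrying the DRE-luciferase reporter, following 24 h compound exposure at 37 C.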
The target of assay [13] is Peroxisome proliferator-activated receptor gamma (Homo sapiens) (UniProt P37231). Nature of the assay: qHTS assay to identify small molecule agonists of the peroxisome proliferator-activated receptor gamma (PPARg) signaling pathway (AID 743094; active = well fitted activation curve with a large enough effect in the signal ratio in the repeat runs, not every such curve was filed as active; the % refers to the signal ratio). The method in brief:
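GeneBLAzer PPARg UAS-bla HEK293H cells were plated, rested 5 h, then exposed to compounds for 17 h at 37C. Beta-lactamase activity was read by LiveBLAzer B/G FRET substrate fluorescence after 1 h at room temperature.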

A short description of assay [14]: qHTS assay to identify small molecule antagonists of the peroxisome proliferator-activated receptor gamma (PPARg) signaling pathway - cell viability counter screen (AID 743194). Note: nearly all actives have a fitted effect of over 55% in size. The method in brief: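 Viability was measured as CellTiter-Glo luminescence in GeneBLAzer PPARg UAS-bla HEK293H cells. These cells had been exposed 17 h at 37 C to compounds together with rosiglitazone at 50 nM final, with the beta-lactamase readout taken in the same wells.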

Assay [15] can be described thus: qHTS assay for small molecule agonists of the antioxidant response element (ARE) signaling pathway - cell viability counter screen (AID 743203; calls by dose curve; note: nearly all actives have a fitted effect of over 55% in size; note: potency is the fitted concentration of half-maximal effect). The method in brief: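 ARE-bla HepG2 cells were plated, rested 5 h at 37C/5% CO2, then exposed to compounds in DMSO for 16 h. Viability was read as CellTiter-Glo luminescence after 30 min at room temperature, in the same wells as the ARE screen.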

A short description of assay [16]: qHTS assay for small molecule activators of the heat shock response signaling pathway - cell viability counter screen (AID 743209). Note: nearly all actives have a fitted effect of over 50% in size. The method in brief:
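HSE-bla HeLa cells plated overnight, then exposed to Tox21 compounds (23 nL in DMSO) for 5 h at 37 C. After the bla reporter read, CellTiter-Glo was added in the same wells and luminescence read after 30 min at room temperature.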

The nature of assay [17]: qHTS assay for small molecule activators of the heat shock response signaling pathway (AID 743210; active = well fitted activation curve with a large enough effect in the signal ratio in the repeat runs, with a control signal flat, not every such curve was filed as active; the % refers to the signal ratio;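 note: HeLa cells with beta-lactamase reporter driven by heat shock elements; series mostly up to about 63 µM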). The method in brief: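 HeLa HSE-bla cells, overnight plating; cpd in DMSO 5 h, 37 C; LiveBLAzer B/G FRET substrate 2.5 h RT; fluorescence intensity read.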
A short description of assay [18]: qHTS assay to identify small molecule antagonists of the thyroid receptor (TR) signaling pathway - cell viability counter screen (AID 743064). Note: nearly all actives have a fitted effect of over 50% in size. Note: potency is the fitted concentration of half-maximal effect. The method in brief:
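GH3.TRE-Luc cells, 4 h pre-plating; cpd + T3 1 nM final; 37 °C 23.5 h; CellTiter-Fluor 30 min; fluorescence read.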

For assay [19], the target named is Peroxisome proliferator-activated receptor gamma (Homo sapiens) (UniProt P37231). Nature of the assay: qHTS assay to identify small molecule antagonists of the peroxisome proliferator-activated receptor gamma (PPARg) signaling pathway (AID 743191; calls by dose curve; note: series mostly up to about 63 µM; nearly all actives have a fitted effect of over 30% in size). The method in brief: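 Beta-lactamase reporter under UAS control in HEK293H PPARg-bla cells; compound treatment 17 h at 37C. Read-out: fluorescence intensity after 1 h room-temperature incubation with LiveBLAzer B/G FRET substrate.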

Assay [20] can be described thus: qHTS assay for small molecule agonists of the antioxidant response element (ARE) signaling pathway (AID 743202; active = well fitted activation curve with a large enough effect in the signal ratio in the repeat runs, not every such curve was filed as active; the % refers to the signal ratio). The method in brief:
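Quantitative high-throughput format in HepG2 cells bearing an integrated ARE-beta-lactamase reporter. Compound exposure lasted 16 h at 37 C, and fluorescence was read 2 h after adding LiveBLAzer B/G substrate at room temperature.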

Inconclusive results are not listed. Unmarked numbers belong to inactive results. Active and inactive are the calls of the source. Unless noted, calls come from the whole dose curve; as a rule, active = well fitted curve in the direction sought with a large enough effect in the repeat runs; inconclusive = weak or mixed curves; inactive = no such curve, though single readings can be large; an effect the other way counts as inactive or inconclusive.

Chain of Estrogen receptor (Homo sapiens) (P03372 whole entry, looked up): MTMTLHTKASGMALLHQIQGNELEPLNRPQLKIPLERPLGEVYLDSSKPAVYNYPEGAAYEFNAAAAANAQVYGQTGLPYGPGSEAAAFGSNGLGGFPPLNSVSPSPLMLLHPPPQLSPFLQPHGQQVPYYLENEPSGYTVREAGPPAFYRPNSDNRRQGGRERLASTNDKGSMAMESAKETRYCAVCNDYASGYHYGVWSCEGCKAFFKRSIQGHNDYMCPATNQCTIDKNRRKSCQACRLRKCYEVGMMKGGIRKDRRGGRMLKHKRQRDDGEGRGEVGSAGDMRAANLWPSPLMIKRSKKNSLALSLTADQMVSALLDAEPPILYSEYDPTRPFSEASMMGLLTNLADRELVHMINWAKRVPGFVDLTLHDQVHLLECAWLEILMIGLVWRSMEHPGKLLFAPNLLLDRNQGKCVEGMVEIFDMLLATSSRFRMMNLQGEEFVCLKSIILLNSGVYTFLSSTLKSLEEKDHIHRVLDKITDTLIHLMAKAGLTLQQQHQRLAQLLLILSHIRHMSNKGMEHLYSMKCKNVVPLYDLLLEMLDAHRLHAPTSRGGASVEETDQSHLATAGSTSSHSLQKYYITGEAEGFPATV
Chain of Peroxisome proliferator-activated receptor gamma (Homo sapiens) (P37231 whole entry, looked up): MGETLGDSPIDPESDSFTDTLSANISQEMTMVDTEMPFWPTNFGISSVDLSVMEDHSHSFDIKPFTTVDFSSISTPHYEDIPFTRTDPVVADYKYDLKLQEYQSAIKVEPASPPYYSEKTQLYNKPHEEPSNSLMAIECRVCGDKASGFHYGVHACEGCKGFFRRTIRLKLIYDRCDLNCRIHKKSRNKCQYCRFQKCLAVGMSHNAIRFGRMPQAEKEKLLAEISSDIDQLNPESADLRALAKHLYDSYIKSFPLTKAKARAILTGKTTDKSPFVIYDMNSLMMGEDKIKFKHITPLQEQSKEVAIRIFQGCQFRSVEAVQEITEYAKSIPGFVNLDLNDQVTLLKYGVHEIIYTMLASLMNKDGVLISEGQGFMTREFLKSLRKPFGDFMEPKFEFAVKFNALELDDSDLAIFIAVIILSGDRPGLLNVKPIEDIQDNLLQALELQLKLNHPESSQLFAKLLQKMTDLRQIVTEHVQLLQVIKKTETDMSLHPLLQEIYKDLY
Chain of Aromatase (Homo sapiens) (P11511 whole entry, looked up): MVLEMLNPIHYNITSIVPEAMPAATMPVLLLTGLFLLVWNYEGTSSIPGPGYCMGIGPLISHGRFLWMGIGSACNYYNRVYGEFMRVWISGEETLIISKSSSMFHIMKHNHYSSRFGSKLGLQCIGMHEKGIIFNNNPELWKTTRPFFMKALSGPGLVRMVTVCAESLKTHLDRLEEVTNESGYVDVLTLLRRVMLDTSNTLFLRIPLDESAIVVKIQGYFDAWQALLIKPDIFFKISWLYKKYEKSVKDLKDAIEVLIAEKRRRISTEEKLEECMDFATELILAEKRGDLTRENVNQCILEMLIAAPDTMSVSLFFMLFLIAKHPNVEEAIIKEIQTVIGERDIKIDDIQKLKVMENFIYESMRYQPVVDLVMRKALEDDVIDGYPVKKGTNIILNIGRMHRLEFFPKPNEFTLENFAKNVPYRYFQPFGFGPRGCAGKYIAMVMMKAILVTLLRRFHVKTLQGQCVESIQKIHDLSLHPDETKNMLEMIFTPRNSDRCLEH
Chain of Aryl hydrocarbon receptor (Homo sapiens) (P35869 whole entry, looked up): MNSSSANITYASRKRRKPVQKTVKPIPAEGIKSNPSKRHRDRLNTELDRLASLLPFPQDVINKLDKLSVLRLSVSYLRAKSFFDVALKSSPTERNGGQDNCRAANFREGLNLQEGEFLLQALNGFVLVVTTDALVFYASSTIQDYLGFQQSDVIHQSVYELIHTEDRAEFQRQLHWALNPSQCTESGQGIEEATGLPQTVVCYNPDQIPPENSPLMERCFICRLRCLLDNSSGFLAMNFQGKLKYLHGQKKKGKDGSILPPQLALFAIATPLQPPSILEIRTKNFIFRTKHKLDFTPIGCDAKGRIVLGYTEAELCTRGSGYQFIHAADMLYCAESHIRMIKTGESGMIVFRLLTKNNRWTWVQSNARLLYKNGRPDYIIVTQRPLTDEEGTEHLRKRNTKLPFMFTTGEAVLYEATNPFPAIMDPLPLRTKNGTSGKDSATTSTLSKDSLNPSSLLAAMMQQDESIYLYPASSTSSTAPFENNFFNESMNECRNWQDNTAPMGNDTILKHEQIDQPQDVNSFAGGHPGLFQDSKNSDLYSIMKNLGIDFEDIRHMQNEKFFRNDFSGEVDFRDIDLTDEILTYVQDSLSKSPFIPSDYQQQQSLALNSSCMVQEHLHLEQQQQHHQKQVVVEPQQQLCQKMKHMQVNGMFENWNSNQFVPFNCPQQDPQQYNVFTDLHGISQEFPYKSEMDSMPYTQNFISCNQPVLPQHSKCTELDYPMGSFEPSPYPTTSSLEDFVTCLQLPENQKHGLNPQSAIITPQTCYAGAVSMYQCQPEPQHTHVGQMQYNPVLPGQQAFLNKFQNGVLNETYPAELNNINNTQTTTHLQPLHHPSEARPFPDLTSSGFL

For the molecule `CC1C(C)(C)C2=C(C(=O)CCC2)C1(C)C` (centres undefined), the Potency result in assay [1], in [2], in assay [3], in assay [4], in [5] and in [6] was “inactive” in each case. The Potency result in [7], in [8], in [9], in assay [10], in assay [11] and in assay [12] was “inactive” throughout. Also, the Potency entry in assay [14], in assay [15], in [16] and in [17] was “inactive” in each case. Moreover, the outcome in [13] was inactive.

Consider `COC(=O)C1=C(C)NC(C)=C(C(=O)OC(C)(C)CN(C)CCC(c2ccccc2)c2ccccc2)C1c1cccc([N+](=O)[O-])c1` (centres undefined), for which the Potency is 8.41 µM (active) in assay [18]; 6.68 µM (active) in assay [1]; 10.7 µM [inhibitor] (active) in assay [3]; 26.6 µM (active) in [7]; 18.8 µM (active) in assay [9]. In addition, the Potency result in [5], in assay [8], in [10], in [14], in [15] and in assay [16] was “inactive” in each case. In addition, the Potency result in assay [17] is “inactive”. The call in assay [13] was inactive.

As for `O=CNNC=O`, the Potency entry in [1], in assay [2], in assay [3], in assay [4], in [5] and in assay [6] was “inactive” each time. The Potency result in assay [7], in [8], in assay [9], in [10], in assay [11] and in assay [12] was “inactive” in each case. The Potency entry in assay [14] and in [15] was “inactive” each time. In addition, the molecule was classed as inactive in assay [13].

On to `CCOC(=O)c1ccc(NC(=O)CN2CCCCC2)cc1`, for which the Potency entry in assay [18], in assay [2], in [3], in [4], in [5] and in assay [8] was “inactive” in each case. Moreover, the Potency entry in assay [9], in assay [10], in assay [12], in assay [14], in assay [15] and in [16] was “inactive” in each case. Moreover, the Potency entry in assay [17] is “inactive”.

For `CCN(CC)CCOc1ccccc1C(=O)CCc1ccccc1`, the Potency in [1] was 26.6 µM (active). In addition, the Potency entry in [2], in assay [3], in assay [4], in [5], in [6] and in assay [7] was “inactive” in each case. The Potency result in [8], in assay [9], in assay [10], in assay [11], in assay [12] and in [14] was “inactive” in each case. In addition, the Potency entry in [15], in assay [16] and in [17] was “inactive” each time.

As for `O=C(O)c1cc(Cl)cc(Cl)c1O`, the Potency entry in assay [18], in [2], in assay [4], in assay [8], in assay [9] and in [10] was “inactive” throughout. Moreover, the Potency entry in assay [11], in [12], in [19], in assay [14], in assay [15] and in assay [16] was “inactive” throughout. Further, the Potency entry in assay [17] was “inactive”.

On to `CCCCCCCCCCCCCC(=O)OCC(O)CO` (centres undefined), for which the Potency entry in assay [18], in [2], in assay [4], in [8], in assay [9] and in assay [10] was “inactive” throughout. The Potency entry in assay [11], in [12], in assay [14], in assay [20], in assay [16] and in [17] was “inactive” in each case.

Turning to `CCCCCCCCCCCCCOS(=O)(=O)O`, the Potency entry in assay [18], in assay [2], in [4], in assay [8], in [9] and in assay [10] was “inactive” in each case. Also, the Potency result in assay [11], in assay [12], in assay [14] and in assay [16] was “inactive” throughout. Further, in assay [13], the result was inactive. Moreover, in assay [15], the Potency was 61.1 µM (active).

`CCOC(=O)c1c(N)sc2c1CCN(Cc1ccccc1)C2`: the Potency entry in assay [18], in [2], in [3], in [4], in assay [5] and in [9] was “inactive” throughout. The Potency result in assay [10], in [12], in [19], in assay [14], in assay [15] and in [16] was “inactive” in each case. For the same molecule, the Potency result in assay [17] is “inactive”.
